Results filed as inconclusive are left out. Activity calls are given as the source filed them. The call rests on the fitted dose curve; in most records, active means well fitted cell-killing curve with a large enough effect; inconclusive means small, poorly fitted or top-dose-only effect; inactive means flat fitted curve, though single readings scatter. Numbered stars: 1 amine (or outer) side, 2 acyl side, 3 side chain; on linkers, the order of the positions; unused ones are H or OH. Bridge positions count the residues as written; N and C are the ends. Square brackets hold non-standard residues; d marks the D form. Peptide text beside a SMILES is read from it. I, II: the chains in the order shown. Actinocin(9to1) = Cc1c2oc3c(C)ccc(C(=O)[*:1])c3nc-2c(C(=O)[*:2])c(N)c1=O; NMeV = CN[CH](C(=O)O)C(C)C; Sar = CNCC(=O)O
Assay: Quantitative highthroughput screen to assess conditional lethalithy of P12 Ichikawa cells grown in RPMI1640 with untreated serum (RPMI+s) (AID 1963881); further: nearly all actives have a fitted effect of over 35% in size
Conditions: ATP luminescence, 48 h; Potency: viability; series mostly up to 45.8 µM
Excerpt: Assay Provider: Jason Cantor Ph.D.
Department of Biochemistry
University of Wisconsin-Madison, Madison, WI, USA
Chemical screening studies have identified drug sensitivities across hundreds of cancer cell lines but most putative therapeutics fail to translate. Discovery and development of drug candidates in models that more accurately reflect nutrient levels in human blood is a major challenge. Here we performed high-throughput screens in conventional versus Human Plasma-Like Medium (HPLM) to identify compounds that were "missed" when screening using the artificial culture condition. Sets of conditional anticancer compounds spanned phases of clinical development and included non-oncology drugs were assessed. […] We also traced conditional phenotypes for several chemotherapeutics to availability of HPLM-specific metabolites and confirmed others for compounds whose reported targets are encoded by nonessential genes. Our findings establish generalizable strategies for exploiting conditional lethality in HPLM to reveal therapeutic candidates and mechanisms of action in cancer cells.
Described herein are the results of each viability screens against three cell lines: NOMO1 (an acute myeloid leukemia cell line); P12-Ichikawa (a T-cell acute lymphoblastic leukemia); and SEM (a B-cell ALL). Each assay was screened using 3 different cell culture media: homemade human plasma-Like medium with 10% dialyzed fetal bovine serum (HPLM+ds); RPMI1640 with 10% untreated FBS and 5mM glucose (RPMI+s); and RPMI1640 with 10% dialyzed fetal bovine serum and 5 mM glucose (RPMI+ds).
PROTOCOL TABLE (as described by Inglese J, Shamu CE and Guy RK. 2007)
SEQUENCE No. (e.g., 1, 2, 3, etc.); […] (e.g., Cells, Incubation, Reagent, etc.); VALUE and DESCRIPTION.
1; Cells; 5 uL; white, solid bottom 1536-well Greiner assay plate.
2; Compounds; 23 nL; Kalypsis pin tool (Wako USA) equipped with a 1536-well pin head to transfer to the assay plates.
3; Incubation; 48 hours; 37C incubation.
4; Reagent; 3 uL; CellTiter Glo (Promega).
5; Incubation; 5 min, room temperature
6; Detection; Luminescence, Viewlux PerkinElmer.
NOTES (numbers refer to Sequence numbers above)
1. Briefly, 5 ul of cell reagent was dispensed using a Multidrop Combi Dispenser. The NOMO1 and SEM cells were plated at 500 cells/well and the P12-Ichikawa line at 1000 cells/well.
2. After seeding the cells, 23 nL of MIPE 4.1 library compounds (in DMSO) were added to each plate using a Kalypsys 1536 Pintool dispenser. Bortezomib at final concentration of […] and DMSO were added to each plate as positive and negative controls respectively. For each screen, MIPE 4.1 compounds were added over an eleven-point concentration range […] in 3-fold dilutions.
3. Each plate was covered with a stainless steel gasketed lid to prevent evaporation and incubated for 48 hour at 37C, 95% relative humidity, and 5% CO2.
4-5. Three microliter CellTilter-GloTM luminescent substrate mix (Promega) reagent was added to the assay plate and incubated at room temperature for 5 min.
6. The luminescence signal was measured using a ViewLux (PerkinElmer) multiplate reader with a 2 second exposure time per plate. Data for each compound were normalized as percent viability such that measurements for DMSO and the empty well controls in each plate were defined as 100% and 0%, respectively.
For `CC(C)c1noc(N2CCC(COc3ccc(-c4ccc(S(C)(=O)=O)cc4)nc3)CC2)n1`, the Potency was “inactive”. With `Cn1cnc2c(F)c(Nc3ccc(Br)cc3F)c(C(=O)NOCCO)cc21` the Potency was “inactive”. With `Cc1cn(-c2cc(NC(=O)c3ccc(C)c(Nc4nccc(-c5cccnc5)n4)c3)cc(C(F)(F)F)c2)cn1` the Potency was 1.32 µM (active). With `CCC(C)(Oc1ccc(C2(c3ccc(OC(C)(CC)C(=O)O)cc3)CCCCC2)cc1)C(=O)O` (stereo not given) the Potency was “inactive”. With `Nc1ncnc2c1ncn2[C@@H]1O[C@H](CO)[C@@H](O)[C@@H]1O` the Potency was 6.62 µM (active). In the case of `C[C@H](NC(=O)C(C#N)=Cc1cccc(Br)n1)c1ccccc1`, the Potency is reported as 2.35 µM (active). With `CN(CCOc1ccc(CC2SC(=O)NC2=O)cc1)c1ccccn1` (stereo not given) the Potency was “inactive”. In the case of `C=C(C)[C@@H]1CC[C@]2(C)CC[C@]3(C)[C@H](CC[C@@H]4[C@@]5(C)CC[C@H](O)C(C)(C)[C@H]5CC[C@]43C)[C@@H]12`, the Potency is reported as “inactive”. For `CNC(=O)c1ccccc1Nc1nc(Nc2ccc(N3CCOCC3)cc2OC)ncc1Cl`, the Potency was 6.62 µM (active). With `COC(=O)N1CC2(CC2)C[C@H](C(=O)NO)[C@H]1C(=O)N1CCN(c2ccccc2)CC1` the Potency was 2.34 µM (active). For `Cc1ccccc1C(C(=O)NC1CCCCC1)N(C(=O)Cn1ccnc1C)c1cccc(F)c1` (stereo not given), the Potency was “inactive”. For `COc1ccc2[nH]cc(CCNC(C)=O)c2c1`, the Potency was “inactive”. For `COc1cc([C@@H]2c3cc4c(cc3[C@@H](O[C@@H]3O[C@@H]5CO[C@@H](c6cccs6)O[C@@H]5[C@H](O)[C@@H]3O)[C@H]3COC(=O)[C@H]23)OCO4)cc(OC)c1O`, the Potency was 0.743 µM (active). In the case of `CC(C)C[C@H](NC(=O)[C@@H](NC(=O)c1cccc(-c2ccccc2)n1)[C@@H](C)O)B(O)O`, the Potency is reported as 0.0372 µM (active). In the case of `COc1cc(-c2nn(C3CCC(N4CCN(C(C)=O)CC4)CC3)c3ncnc(N)c23)ccc1NC(=O)c1cc2ccccc2n1C` (stereo not given), the Potency is reported as “inactive”. In the case of `O=C(O)c1ccc2c(c1)nc(Nc1cccc(Cl)c1)c1ccncc12`, the Potency is reported as 4.69 µM (active). For `CCCNC(=O)[C@H]1O[C@H]1C(=O)N[C@H](C(=O)N1CCC[C@@H]1C(=O)OC)C(C)CC` (stereo not given in full), the Potency was 16.6 µM (active). With `c1ccc(-c2nn3c(c2-c2ccnc4cc(OCCN5CCOCC5)ccc24)CCC3)nc1` the Potency was “inactive”. In the case of `CC(C)OC(=O)[C@H](C)N[P@](=O)(OC[C@H]1O[C@@H](n2ccc(=O)[nH]c2=O)[C@](C)(F)[C@H]1O)Oc1ccccc1`, the Potency is reported as 6.62 µM (active). For `N#Cc1cc(NC(=O)Nc2nnc(-c3ccncc3)s2)ccc1-c1cn[nH]c1`, the Potency was “inactive”. In the case of `N#CC1(c2cccc(C(=O)Nc3cc(Oc4ccc5nc(NC(=O)C6CC6)sc5n4)ccc3F)c2Cl)CC1`, the Potency is reported as 5.26 µM (active). For `OC[C@H]1O[C@@H](OCCc2ccc(O)cc2)[C@H](O)[C@@H](O)[C@H]1O`, the Potency was “inactive”. For `N#Cc1ccc(NC(=O)Nc2ccccc2Br)c2n[nH]nc12`, the Potency was “inactive”. In the case of `Cc1cc(-c2ccc(CC(=O)Nc3ccc(-c4cccnc4)cc3)cc2)ccn1`, the Potency is reported as 16.6 µM (active). For `Cc1c2oc3c(C)ccc(C(=O)NC4C(=O)NC(C(C)C)C(=O)N5CCCC5C(=O)N(C)CC(=O)N(C)C(C(C)C)C(=O)OC4C)c3nc-2c(C(=O)NC2C(=O)NC(C(C)C)C(=O)N3CCCC3C(=O)N(C)CC(=O)N(C)C(C(C)C)C(=O)OC2C)c(N)c1=O` (stereo not given) (I: TVP[Sar][NMeV] / II: TVP[Sar][NMeV]; ester I:1-I:C, II:1-II:C; linker I:N-II:N via Actinocin(9to1); configuration not given here), the Potency was “inactive”. With `CN1CCN2c3ncccc3Cc3ccccc3C2C1` (stereo not given) the Potency was “inactive”. For `O=NN(CCCl)C(=O)NCCCl`, the Potency was “inactive”. In the case of `COc1ccc(C(C)=O)c(O)c1`, the Potency is reported as 8.33 µM (active). With `Cc1nc2c(-c3cnc(N)nc3)nc(N3CCOCC3)nc2n1C(C)C` the Potency was 0.0186 µM (active). For `CN1C(C(=O)Nc2ccccn2)=C(O)c2ccccc2S1(=O)=O`, the Potency was 14.8 µM (active). With `COc1ccc(C2CC(c3ccccc3)=NN2c2ccc(S(N)(=O)=O)cc2)cc1` (stereo not given) the Potency was 4.18 µM (active). In the case of `CCn1cc(C(=O)O)c(=O)c2cc(F)c(N3CCNCC3)cc21`, the Potency is reported as 3.32 µM (active). With `CCN(CC)CCNC(=O)c1c(C)[nH]c(C=C2C(=O)Nc3ccc(F)cc32)c1C` the Potency was 0.481 µM (active). For `CCOc1ccc(Cc2cc([C@@H]3O[C@H](CO)[C@@H](O)[C@H](O)[C@@H]3O)ccc2Cl)cc1`, the Potency was “inactive”. In the case of `Cc1[nH]nc2ccc(-c3cncc(OC[C@@H](N)Cc4ccccc4)c3)cc12`, the Potency is reported as 2.96 µM (active). For `O=C(Nc1ccc(Oc2ccnc3[nH]ccc23)c(F)c1)c1cccn(-c2ccc(F)cc2)c1=O`, the Potency was “inactive”. In the case of `COC(=O)Nc1nc2ccc(C(=O)c3cccs3)cc2[nH]1`, the Potency is reported as 0.0296 µM (active). For `COc1cccc(N(C)C(=S)Oc2ccc3c(c2)CCCC3)n1`, the Potency was “inactive”. With `CCN(CC)Cc1ccc2cc(COC(=O)Nc3ccc(C(=O)NO)cc3)ccc2c1` the Potency was 2.35 µM (active). In the case of `Cn1cc(-c2cnn3c(N)c(Br)c([C@H]4CCCNC4)nc23)cn1`, the Potency is reported as 2.64 µM (active).

Reference: PubChem BioAssay (NCATS)
Potency means the concentration at half of the fitted maximal effect.
